In PubChem BioAssay (NCI):
This is part of a sample that, as a whole, favours compounds with a hit. Of some 83,000 tested, about 20% had one in any assay.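 Compound tested at a single concentration for 48 hours in 96-well plates; a percent growth value below 10 was scored as active.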 Calls of active or inactive are those of the source.

How the values were obtained:
Assay in all cases: NCI-60 one-dose screen, 48 h (100 = growth as untreated, 0 = no growth, -100 = all killed)
Conditions in all cases: 10 µM unless noted
[1] = system: HCT-15 colon
[2] = system: HT29 colon
[3] = system: SNB-75 CNS
[4] = system: SNB-19 CNS
[5] = system: U251 CNS
[6] = system: PC-3 prostate
[7] = system: SK-MEL-5 melanoma
[8] = system: UACC-62 melanoma
[9] = system: LOX IMVI melanoma
[10] = system: SK-MEL-28 melanoma

Measured: growth

Cc1cccc(NC(=O)c2sc3nc4c(cc3c2N)CCC4)c1C
inactive: [1] 20.1% | [3] 13.9% | [4] 38% | [5] 16.6% | [6] 11.2% | [7] 24.4% | [8] 28.7% | [9] 24.5% | [10] 57.8%
active: [2] 1.41%

CC(CCc1ccccc1)NC(=O)c1n[nH]c(=O)c2ccccc12 (stereo not given)
inactive: [1] 101% | [2] 105% | [3] 96.6% | [4] 115% | [5] 103% | [6] 95.7% | [7] 98.9% | [8] 93.9% | [9] 95.4% | [10] 118%

CC(C)(C)OC(=O)N[C@@H](Cc1ccccc1)C(=O)N(Cc1ccccc1)C1(C(=O)NCc2ccccc2)CCN(Cc2ccccc2)CC1
active: [6] 1.58%
inactive: [1] 36.1% | [2] 23.9% | [3] 44.9% | [4] 31.6% | [5] 33.8% | [7] 24.3% | [8] 26% | [9] 39% | [10] 69.9%

CC(C)C[C@H](NC(=O)[C@H](Cc1ccccc1)n1ccc(N2CCCCC2)cc1=O)B(O)O
active: [2] 0.204% | [3] 4.25% | [7] -25.2% | [8] -12.5% | [9] -72.1%
inactive: [1] 28.3% | [4] 29.2% | [5] 18.1% | [6] 27.7% | [10] 28.6%

CCC1=C[C@@H]2CN(C1)Cc1c([nH]c3ccccc13)[C@@](C(=O)OC)(c1cc3c(cc1OC)N(C=O)[C@H]1[C@@](O)(C(=O)OC)[C@H](OC(C)=O)[C@]4(CC)[C@@H]5C[C@@H]5CN5CC[C@]31[C@@H]54)C2
active: [2] -5.12% | [3] 8.7% | [6] 7.43% | [7] -26.9% | [9] 7.6%
inactive: [1] 10.3% | [4] 28.3% | [5] 11.8% | [8] 18.5% | [10] 60.9%

CC[C@H](C)[C@H]1NC(=O)[C@@H](N[C@](C)(O)[C@@H](N)CC(C)C)[C@@H](C)OC(=O)[C@H](Cc2ccc(OC)cc2)N(C)C(=O)[C@@H]2CCCN2C(=O)[C@H](CC(C)C)NC(=O)[C@@H](C)C(=O)[C@H](C(C)C)OC(=O)C[C@@H]1O
active: [1] 0.591% | [2] -24.6% | [3] -11.1% | [4] -12.5% | [5] -11.8% | [6] 2.33% | [7] -56.9% | [8] -42.9% | [9] -55.9% | [10] -13.6%

COc1ccc(C2=NN(c3ccc(S(N)(=O)=O)cc3)C(c3cn(-c4ccccc4)nc3-c3ccc(Cl)cc3)C2)cc1 (stereo not given)
inactive: [1] 80.8% | [2] 82.6% | [3] 89.9% | [4] 92.5% | [5] 84.1% | [6] 66.7% | [7] 99.9% | [8] 88.5% | [9] 87.3% | [10] 103%

COc1cc2c3c(c(=O)oc2cc1OS(=O)(=O)c1ccc(C(F)(F)F)cc1)CCCCC3
active: [3] 8.09%
inactive: [1] 79.2% | [2] 78.8% | [4] 76.7% | [5] 82.1% | [6] 68.1% | [7] 69.5% | [8] 68.1% | [9] 93.5% | [10] 76.3%

CCN1C(=O)N(CC)C2C1NN=c1s/c(=C\c3ccccn3)c(=O)n12 (stereo not given)
inactive: [1] 33.5% | [4] 34.1% | [5] 28.3% | [6] 24.4% | [8] 39.8% | [9] 42.6% | [10] 57.3%
active: [2] 6.69% | [3] -24.4% | [7] 5.18%

CCC(C)NCC(=O)O (stereo not given)
inactive: [1] 88.5% | [2] 78.8% | [3] 90.9% | [4] 107% | [5] 98.7% | [6] 102% | [7] 97.5% | [8] 108% | [9] 109% | [10] 104%

CCN(CC)CCC(=O)c1cccc2ccccc12
inactive: [1] 102% | [2] 110% | [3] 101% | [4] 102% | [5] 104% | [6] 95.3% | [7] 114% | [8] 97% | [9] 94.3% | [10] 111%

COc1cccc(/C=C/c2c(C(=O)O)cccc2[N+](=O)[O-])c1OC
inactive: [1] 103% | [2] 104% | [3] 89.3% | [4] 105% | [5] 95.9% | [6] 96.8% | [7] 106% | [8] 109% | [9] 99.2% | [10] 109%

COc1ccc(C2CC(c3cccs3)=NN2c2ccc(S(=O)(=O)NC(=O)NCc3cccc(OC)c3)cc2)cc1 (stereo not given)
inactive: [1] 102% | [2] 120% | [3] 99.9% | [4] 103% | [5] 98.1% | [6] 96.3% | [7] 50% | [8] 31% | [9] 96.8% | [10] 48.3%

Nc1c(C(=O)Nc2cccc(C(F)(F)F)c2)sc2nc3c(cc12)CCCCC3
active: [3] -38.2% | [5] -57% | [7] 0.77% | [9] 8.87%
inactive: [1] 50.5% | [2] 20.6% | [4] 44.8% | [6] 53% | [8] 12.8% | [10] 20.8%

O=c1[nH]c(-c2cn(-c3ccc(Cl)cc3)nn2)nc2ccccc12
inactive: [1] 101% | [2] 72.3% | [4] 72.8% | [5] 74.5% | [6] 74.8% | [7] 79% | [8] 60.9% | [9] 90.8% | [10] 58.1%
active: [3] -9.19%

CN(C)c1ccc(/C=C\N=Nc2ccc(Br)cc2)cc1
inactive: [1] 36.2% | [2] 52.9% | [3] 82% | [4] 96.2% | [5] 68.4% | [6] 52.3% | [7] 76.5% | [8] 17.2% | [9] 13.2% | [10] 83.9%

N#Cc1ncc(-c2ccc(F)c(F)c2F)c(NC2CCCCCC2)n1
inactive: [1] 76.1% | [2] 95.6% | [3] 72.2% | [4] 78.6% | [5] 59.1% | [6] 75.7% | [7] 89.9% | [8] 71.2% | [9] 84.6% | [10] 94%

COc1ccc(/C=C/C(=O)c2cc(OC)c(OC)c(OC)c2)cc1OCc1cn(Cc2ccc(F)cc2)nn1
active: [2] 4.82%
inactive: [1] 23.8% | [3] 27.5% | [4] 78.4% | [5] 19.3% | [6] 35.1% | [7] 80.8% | [8] 64.4% | [9] 13.3% | [10] 87.3%

O=C1OC(c2ccccc2)=N/C1=C\c1ccc([N+](=O)[O-])cc1
inactive: [1] 104% | [2] 98.8% | [3] 84.8% | [4] 107% | [5] 102% | [6] 94.4% | [7] 99.2% | [8] 95.5% | [9] 96.9% | [10] 102%

CC[C@H](C)[C@@H]1NC(=O)[C@H]([C@@H](C)O)NC(=O)C(Cc2ccccc2)NC(=O)[C@@H]2CCCN2C(=O)C(C(C)C)NC(=O)C(Cc2ccccc2)NC(=O)CNC(=O)[C@@H]2CCCN2C1=O (stereo not given in full)
active: [6] -0.594%
inactive: [1] 77.2% | [2] 76.2% | [3] 54.3% | [4] 73.6% | [5] 67% | [7] 64.8% | [8] 65.6% | [9] 88.7% | [10] 76.4%

NC(C(=O)O)C(O)c1ccc(OCc2ccccc2)c(OCc2ccccc2)c1 (stereo not given)
inactive: [1] 97.6% | [2] 97.3% | [3] 77.6% | [4] 97.1% | [5] 91% | [6] 89.1% | [7] 103% | [8] 97.8% | [9] 99.1% | [10] 110%

NC(=O)c1c(NC(=O)c2ccc(OCC3CCCO3)cc2)sc2c1CCCC2 (stereo not given)
inactive: [1] 101% | [2] 105% | [3] 135% | [4] 106% | [5] 95.2% | [6] 74.4% | [7] 78.2% | [8] 85% | [9] 105% | [10] 125%

CC(Br)C(OC(=O)c1ccccc1Cl)c1cc2c(cc1Br)OCO2 (stereo not given)
inactive: [1] 86.9% | [2] 85.5% | [3] 67.4% | [4] 93.7% | [5] 95.9% | [6] 82.8% | [7] 87% | [8] 72.5% | [9] 92.1% | [10] 94.5%

CCCCCc1c(C)[nH]c(/C=c2\[nH]/c(=C3/C=c4ccccc4=N3)cc2OC)c1C
active: [1] -29.8% | [2] -13.4% | [3] -22.6% | [5] -95.1% | [6] -6.91% | [7] -98.7% | [8] -78.9% | [9] -85.2% | [10] -60.2%
inactive: [4] 10.5%

CC(C)(C)c1cn2cccc(C(=O)N3CCN(CC(=O)Nc4ccc(Cl)cc4C(=O)c4ccccc4Cl)CC3)c2n1
inactive: [1] 47.5% | [2] 22.2% | [3] 78.4% | [4] 73.2% | [5] 43.4% | [6] 17.6% | [7] 12.5% | [8] 57.6% | [9] 63.5% | [10] 89.8%

CCSc1nnc(NC(=O)Cc2ccc(Cl)cc2)s1
inactive: [1] 98.3% | [2] 114% | [3] 106% | [4] 97.4% | [5] 98.7% | [6] 101% | [7] 107% | [8] 97% | [9] 97.1% | [10] 113%
